# Compound activity deposited in PubChem by National Center for Advancing Translational Sciences (NCATS).
# The entries come from a sample that favours hits as a whole.
# KDM5B inh – blocks human KDM5B histone demethylase activity; Q9UGL1; KDM5B demethylase, FDH-coupled NADH fluorescence (FDH is formaldehyde dehydrogenase); Potency, µM (highest dose often 57.7 µM), most hits filed as inhibitors; hit rate 2.6% among 220,000; active = well fitted inhibition curve with a large enough effect; note: 0% is about no effect; nearly all actives have a fitted effect of over 70% in size
# Target sequence (Q9UGL1 whole entry, looked up): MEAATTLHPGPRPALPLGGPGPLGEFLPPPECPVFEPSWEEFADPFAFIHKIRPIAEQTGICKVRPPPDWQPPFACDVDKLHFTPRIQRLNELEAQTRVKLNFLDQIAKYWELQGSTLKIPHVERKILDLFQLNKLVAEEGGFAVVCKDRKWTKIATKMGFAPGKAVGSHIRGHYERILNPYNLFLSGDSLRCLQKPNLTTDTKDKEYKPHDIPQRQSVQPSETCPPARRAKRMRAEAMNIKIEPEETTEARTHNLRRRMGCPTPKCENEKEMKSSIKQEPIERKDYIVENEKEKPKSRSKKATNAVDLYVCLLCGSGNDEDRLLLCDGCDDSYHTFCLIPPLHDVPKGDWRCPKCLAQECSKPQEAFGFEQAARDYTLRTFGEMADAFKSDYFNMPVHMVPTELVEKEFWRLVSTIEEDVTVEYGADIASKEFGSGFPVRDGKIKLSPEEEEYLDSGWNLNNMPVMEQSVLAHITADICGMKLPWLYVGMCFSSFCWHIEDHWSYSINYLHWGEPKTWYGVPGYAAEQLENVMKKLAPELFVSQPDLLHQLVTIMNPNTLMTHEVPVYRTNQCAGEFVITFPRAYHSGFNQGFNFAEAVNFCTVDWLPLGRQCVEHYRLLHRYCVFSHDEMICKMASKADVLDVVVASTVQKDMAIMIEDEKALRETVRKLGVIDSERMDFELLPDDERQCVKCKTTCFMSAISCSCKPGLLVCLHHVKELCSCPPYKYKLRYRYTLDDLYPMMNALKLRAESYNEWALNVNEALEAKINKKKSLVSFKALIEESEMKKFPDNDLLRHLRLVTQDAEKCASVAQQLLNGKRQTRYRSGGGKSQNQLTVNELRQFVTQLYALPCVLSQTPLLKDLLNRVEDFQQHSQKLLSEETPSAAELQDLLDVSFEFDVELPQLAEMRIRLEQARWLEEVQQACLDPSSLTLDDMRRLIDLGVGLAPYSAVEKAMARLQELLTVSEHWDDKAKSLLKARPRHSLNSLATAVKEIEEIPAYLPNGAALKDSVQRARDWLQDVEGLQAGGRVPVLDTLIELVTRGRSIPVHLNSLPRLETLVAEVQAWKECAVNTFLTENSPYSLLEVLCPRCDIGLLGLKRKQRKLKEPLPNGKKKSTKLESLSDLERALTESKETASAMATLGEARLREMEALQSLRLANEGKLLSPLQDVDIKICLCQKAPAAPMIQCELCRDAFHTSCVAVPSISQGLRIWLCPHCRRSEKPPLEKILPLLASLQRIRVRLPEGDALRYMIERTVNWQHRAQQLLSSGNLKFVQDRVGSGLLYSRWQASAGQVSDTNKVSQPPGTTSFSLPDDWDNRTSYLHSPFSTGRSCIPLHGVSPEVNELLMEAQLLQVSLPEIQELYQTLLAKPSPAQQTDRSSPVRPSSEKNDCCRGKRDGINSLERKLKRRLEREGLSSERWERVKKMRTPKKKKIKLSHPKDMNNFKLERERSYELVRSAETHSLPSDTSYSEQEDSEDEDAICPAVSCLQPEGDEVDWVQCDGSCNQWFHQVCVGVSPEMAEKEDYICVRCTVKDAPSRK
#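 Inhibition is measured as reduced NADH fluorescence generation from FDH coupling to formaldehyde release. Truncated KDM5BΔAP at 200 nM final acts on H3K4me3 peptide (12.5 µM in substrate mix) in pH 7.5 HEPES buffer with Tween-20, 30 min, room temperature.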
# An asterisk follows results filed as active; i = inactive. Potency is the fitted concentration of half-maximal effect.
SMILES,KDM5B inh
O=C(NCc1nnnn1-c1ccccc1)C1NCCc2[nH]cnc21 (stereo not drawn),i
O=C(CSc1nc2cc(S(=O)(=O)N3CCCCC3)ccc2o1)N1CCc2ccccc21,i
Fc1ccc(-c2nnc3ccc(NC4CCC4)nn23)nc1,i
O=C(CSc1nc2ccccc2o1)c1c[nH]c2ccccc12,i
Cc1noc(-c2cn(C3CCN(C(=O)c4ccc(F)c(Cl)c4)CC3)nn2)n1,i
CCCN(Cc1cc2cc(C)ccc2[nH]c1=O)S(C)(=O)=O,i
COCCN=C1Nc2ncccc2NC12CCCN(C(=O)c1cccc(OC)c1)C2 (stereo not drawn),32µM*
COc1cccc2c1CCN=C2C[C@H]1CN(C(=O)C2CCC2)CC[C@H]1CC(=O)O,35µM*
CNS(=O)(=O)CCNc1nc(-c2ccccn2)nc2c1c(C)nn2C,22µM*
CCN1CCN(C(=O)c2ccc3c(c2)n(Cc2cccc(F)c2)c(=O)c2ccnn23)CC1,25µM*
C#CCNC(=O)NC(CC)c1ccc(C)cc1 (stereo not drawn),i
c1cnc2nc(-c3ccncc3)[nH]c2c1,32µM*
COc1cccc(OC)c1OCc1cc(-c2ccco2)on1,i
Cn1nnnc1C1CCCN(C(=O)c2cccc3[nH]ccc23)C1 (stereo not drawn),32µM*
Cc1ccc(-c2cc(N3CCCN(C(=O)c4ccccc4F)CC3)n[nH]2)cc1C,i
N#Cc1ccc(CN2CCC3(CC2)CC(=O)c2ccc(Cl)cc2O3)cc1,i
CN1C(=O)c2ccccc2NC1c1cc2ccccc2[nH]c1=O (stereo not drawn),i
Cc1ccc2c(c1)C(c1ccc(F)cc1)N(C(=O)Cc1cccc3ccccc13)CC(=O)N2 (stereo not drawn),i
Cc1ccc(CNC(=O)CSc2nc3ccsc3c(=O)n2CCC(C)C)cc1,i
O=C(Nc1ccc(F)cc1)C1CCc2nc(N3CCN(C(=O)C4CCC4)CC3)sc2C1 (stereo not drawn),i
CNC(=O)c1ccc2cncn2c1,32µM*
COc1cc(C)cc2oc(=O)c(CC(=O)NCc3ccc(F)cc3)c(C)c12,i
O=C(NCc1ccco1)N1CCCC2(C1)Nc1cccnc1NC2=NCc1ccccc1 (stereo not drawn),25µM*
O=C(NCCc1csc(-c2cnccn2)n1)C1CC2(CCNCC2)CN1 (stereo not drawn),28µM*
Cn1ncc2c(NCCc3cn4ccccc4n3)nc(C3CCCC3)nc21,20µM*
SMILES,KDM5B inh
Cc1noc(-c2cccs2)c1C(=O)N(C)Cc1ccccc1,i
CCOc1ccc(NC(=O)Cn2c(=O)c3c(ncn3CCC(C)C)n(Cc3ccccc3)c2=O)cc1,i
O=C(NCCc1cccs1)C1CCN(c2ccc(C(F)(F)F)cn2)CC1,i
Cc1cc(S(=O)(=O)Nc2cccc3c2CCCC3)ccc1OCC(=O)O,i
CCOC(=O)c1ccccc1NC(=O)Cn1ccn2nc(-c3ccc(OCC)cc3)cc2c1=O,i
CCOc1ccc(-c2cc3c(=O)n(CCNC(=O)c4ccc(Cl)cc4)ccn3n2)cc1,i
CCOc1ccc(N(Cc2cc3cc(OC)ccc3[nH]c2=O)C(C)=O)cc1,i
COc1ccccc1C(=O)Nc1ccccc1OCC1CCCO1 (stereo not drawn),i
O=C(C1CCCC1)N1CCC2(CCCN(Cc3cccc(F)c3F)C2)C1 (stereo not drawn),i
CCn1cc(CN2CCC3(CC2)CN(c2ccncn2)CC3CO)c(C)n1 (stereo not drawn),i
Cn1cc(/C=C(\NC(=O)c2ccco2)C(=O)N2CCOCC2)c2ccccc21,i
COCCN1CCCC(c2[nH]ccc2C(=O)NCCc2nc3ccccc3[nH]2)C1 (stereo not drawn),i
COc1ccccc1-n1[nH]c(CSc2nnnn2-c2ccccc2)cc1=O,i
Cc1[nH]c2ccccc2c1-c1csc(NC(=O)C2CC2)n1,i
CN(C)S(=O)(=O)N1CCN(C(=O)Cc2cccc(F)c2)CC1,i
COc1cc(-n2cnnn2)cc(-n2ccnc2-c2cc3n(n2)CCNC3)c1,i
COc1ccc(C2(C(=O)NCC(=O)N3CCCCCNC(=O)CC3c3ccccc3)CC2)cc1 (stereo not drawn),i
CC(OC(=O)c1cc2ccccc2o1)C(=O)NC1(C#N)CCCCC1 (stereo not drawn),i
Cc1ccc(NC(=O)Cn2nc(-c3ccc(F)cc3)c3cnc4ccc(C)cc4c32)cc1,i
CCCN(C(=O)c1ccc2c(=O)n3c(nc2c1)CCCC3)c1ccc(OCC)cc1,i
CC(=O)NC1C(=O)N(CCOc2ccccc2)c2ccccc21 (stereo not drawn),i
COc1ccc(Cl)cc1NC(=O)Cn1c(=O)cc(C(=O)N2CCCC2)c2ccccc21,i
Cc1cc(Cl)ccc1OCC(=O)N[C@@H]1CCOC[C@H]1OCC(=O)O,i
COCc1noc(CCNC(=O)c2cc(-c3ccccc3)on2)n1,i
Fc1ccccc1-c1nnc([C@H]2CCN(C3CCOCC3)C2)o1,i
SMILES,KDM5B inh
COc1ccc(-c2cc3c(ccn3C)c(C(=O)NCCC(N)=O)n2)cc1OC,35µM*
Cc1cc(C)c(S(=O)(=O)N2CCC(C(=O)NCc3csc(-c4ccccc4)n3)CC2)c(C)c1,i
Oc1cccc(Nc2nc(-c3ccc(F)cc3F)cs2)c1,i
CC(C)c1nn2c(=O)cc(CSc3n[nH]c(-c4ccccc4F)n3)nc2s1,i
O=C(NC1CC1)c1nc(-c2ccc(Cl)cc2Cl)c2ccccn12,28µM*
Cn1cccc1CN1CCC2(CC1)CC(=O)c1ccccc1O2,25µM*
O=C(c1ccccc1)N1CCc2nc(-c3ccccc3)nc(-c3ccc(Cl)cc3)c2C1,i
O=C(NCc1ccccc1Cl)c1ccccc1-c1ccccc1,i
CN(C)C(=O)c1ccc(NC(=O)c2c[nH]c3ccccc23)cc1,i
COc1ccccc1CC(=O)N1CCC[C@H]1c1nc(-c2ccc(OC)c(OC)c2)no1,i
CCN(CC)C(=O)C(Sc1n[nH]c(-c2ccccc2)n1)c1ccccc1 (stereo not drawn),i
COCCNC(=O)c1ccc(OC2CCN(CC3CCOC3)CC2)c(Cl)c1 (stereo not drawn),i
CCC1(CC)CC1C(=O)N1CCc2onc(-c3cccc(F)c3)c2C1 (stereo not drawn),i
COc1ccc(N(C)C(=O)c2ccc3ccccc3n2)cc1OC,i
COc1ccc(/C=C2/C(=O)N(C)C(=S)N2C)cc1,i
CCc1noc(-c2ccn3c(CNC(=O)CCc4ccccc4)nnc3c2)n1,25µM*
COC(=O)Cn1c(=O)c2c3c(sc2n(CC(=O)c2ccc(Cl)cc2)c1=O)CCC3,i
Cc1c(-c2ccc(F)cc2)[n+](=O)c(-c2ccc(Cl)cc2)c(C)n1[O-],i
O=C(NCC1CCCO1)c1cnc2c(c1)N(C(=O)CCc1ccccc1)CCC2 (stereo not drawn),i
CC(C)(C)OC(=O)N1CC(Nc2ccc(Cl)cc2)C1,i
CN(CC(=O)N1CCc2ccccc2C1)S(=O)(=O)c1ccc(F)cc1,i
O=C(CC1C(=O)NCCN1Cc1ccc(-c2ccccc2)cc1)NC(CO)CO (stereo not drawn),20µM*
CC(=O)Nc1ccc(S(=O)(=O)N[C@H]2CO[C@H]3[C@@H]2OC[C@@H]3Nc2nccc(C(C)(C)C)n2)cc1,i
Cc1ccc(SCC(=O)c2ccc3c(c2)OCCO3)c(C)c1,i
CC(C)(C)c1ccc(O)c(C(C)(C)C)c1O,i
